# Active and inactive are the calls of the source.
# Assays:
# Albumin (Bos taurus) = Albumin (Bos taurus) (UniProt P02769); test: bovine serum albumin binders on microarray, profiling panel, artefact control for SMM control protein annotation, biochemical, small-molecule microarray, Alexa647 label, 635/667 nm fluorescence (AID 1118); settings: BSA-A647 binding, fluorescence 635 nm, higher = more signal;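 also: score merges 667 nm emission intensity and signal-to-noise per printed compound spot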
# [1] = small-molecule microarray binders of probe aXIP, primary screen, biochemical, NeuroSMM set, 635/667 nm fluorescence (AID 1119); settings: higher = more signal, called active from +8 up or from −8 down;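 also: probe is the protein aXip251-270 applied at 1 µg/mL to compound-printed slides; binding of probe to printed compounds measured as 667 nm fluorescence plus signal to noise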
# [2] = small-molecule binders of probe aNOTCH3, primary screen, biochemical, small-molecule microarray, 635/667 nm fluorescence (AID 1120); settings: higher = more signal;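 also: probe is a biotin-tagged antibody raised against NOTCH3 rather than NOTCH3 protein; score merges spot fluorescence near 667 nm with spot signal to noise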
# [3] = small-molecule binders of probe aNOTCH2, primary screen, biochemical, small-molecule microarray, 635/667 nm fluorescence (AID 1121); settings: higher = more signal;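 also: score merges feature fluorescence read at 667 nm with its signal to noise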
# [4] = target: Carbonic anhydrase 2 (Homo sapiens) (UniProt P00918); test: CAII small-molecule binders, profiling panel, biochemical, small-molecule microarray, Alexa647-labelled CAII (AID 1122); settings: CAII-A647 binding fluorescence, higher = more signal
# [5] = COS7 lysate on small-molecule microarray, probe aHis, 635 nm (AID 1123); settings: COS7 cell lysate, fluorescence, higher = more signal;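 also: z-score combines 667nm fluorescence intensity with signal-to-noise per printed compound spot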
# [6] = compound binding in COS7 lysate, probe aLAP1, primary screen, cell lysate, small-molecule microarray (AID 1124); settings: probe aLAP1, fluorescence, higher = more signal;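 also: lysate comes from COS7 cells expressing LAP1 and is applied at 0.3 µg/mL; score merges spot fluorescence near 667 nm with signal-to-noise over triplicate slides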
# Sam68 (KHDRBS1) = test: Sam68 small-molecule binders, primary screen, biochemical, small-molecule microarray, 635 nm fluorescence (AID 1125); settings: small-molecule microarray binding, higher = more signal;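 also: score merges 667 nm channel intensity with signal to noise over triplicate slides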
# [7] = test system: Chordin-like protein 2 (CHRDL2); test: CHRDL2 small-molecule binders, primary screen, biochemical, small-molecule microarray, 635 nm fluorescence (AID 1126); settings: small-molecule microarray binding, fluorescence 635 nm; higher = more signal;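 also: printed compound slides probed with Chrdl2 protein at 4 µg/mL for 1 h at 4 C; score merges 667 nm emission intensity with signal to noise over three replicate slides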
# [8] = target: Concanavalin-A (Canavalia ensiformis) (UniProt P02866); test: ConA small-molecule binders, primary screen, artefact control for SMM control protein annotation, biochemical, small-molecule microarray, Alexa647 label, 635 nm (AID 1127); settings: ConA-A647 binding fluorescence, higher = more signal;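 also: z combines 667 nm emission intensity with signal-to-noise across three replicate slides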
# Concanavalin-A (Canavalia ensiformis), sequence (P02866 whole entry, looked up): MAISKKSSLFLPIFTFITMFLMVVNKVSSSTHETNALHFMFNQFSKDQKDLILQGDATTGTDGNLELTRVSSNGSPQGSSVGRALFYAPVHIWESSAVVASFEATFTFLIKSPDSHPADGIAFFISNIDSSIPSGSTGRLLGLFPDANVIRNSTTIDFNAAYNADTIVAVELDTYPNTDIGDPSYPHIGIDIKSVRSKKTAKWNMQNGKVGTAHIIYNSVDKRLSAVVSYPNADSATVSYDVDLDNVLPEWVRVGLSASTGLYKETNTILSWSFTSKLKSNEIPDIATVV
# [9] = anti-His antibody binders, primary screen, artefact control for SMM control protein annotation, biochemical, small-molecule microarray, 635 nm fluorescence (AID 1128); settings: anti-His Alexa647 antibody binding, higher = more signal;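 also: score merges feature fluorescence with signal-to-noise for each printed compound spot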
# [10] = test system: Human papillomavirus type 1a E7 protein (residues 1-88); test: HPV1a E7 small-molecule binders, primary screen, biochemical, small-molecule microarray, residues 1-88, 635 nm (AID 1129); settings: small-molecule microarray binding, fluorescence 635 nm; higher = more signal
# [11] = target: Focal adhesion kinase 1 (Homo sapiens) (UniProt Q05397); test: small-molecule microarray binders of FAK, primary screen, biochemical, 635/667 nm fluorescence, BSA, DTT (AID 1130); settings: PTK2 binding, 635 nm fluorescence, higher = more signal;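 also: composite of spot emission at 667 nm and signal to noise over triplicate slides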
# Focal adhesion kinase 1 (Homo sapiens), sequence (Q05397 whole entry, looked up): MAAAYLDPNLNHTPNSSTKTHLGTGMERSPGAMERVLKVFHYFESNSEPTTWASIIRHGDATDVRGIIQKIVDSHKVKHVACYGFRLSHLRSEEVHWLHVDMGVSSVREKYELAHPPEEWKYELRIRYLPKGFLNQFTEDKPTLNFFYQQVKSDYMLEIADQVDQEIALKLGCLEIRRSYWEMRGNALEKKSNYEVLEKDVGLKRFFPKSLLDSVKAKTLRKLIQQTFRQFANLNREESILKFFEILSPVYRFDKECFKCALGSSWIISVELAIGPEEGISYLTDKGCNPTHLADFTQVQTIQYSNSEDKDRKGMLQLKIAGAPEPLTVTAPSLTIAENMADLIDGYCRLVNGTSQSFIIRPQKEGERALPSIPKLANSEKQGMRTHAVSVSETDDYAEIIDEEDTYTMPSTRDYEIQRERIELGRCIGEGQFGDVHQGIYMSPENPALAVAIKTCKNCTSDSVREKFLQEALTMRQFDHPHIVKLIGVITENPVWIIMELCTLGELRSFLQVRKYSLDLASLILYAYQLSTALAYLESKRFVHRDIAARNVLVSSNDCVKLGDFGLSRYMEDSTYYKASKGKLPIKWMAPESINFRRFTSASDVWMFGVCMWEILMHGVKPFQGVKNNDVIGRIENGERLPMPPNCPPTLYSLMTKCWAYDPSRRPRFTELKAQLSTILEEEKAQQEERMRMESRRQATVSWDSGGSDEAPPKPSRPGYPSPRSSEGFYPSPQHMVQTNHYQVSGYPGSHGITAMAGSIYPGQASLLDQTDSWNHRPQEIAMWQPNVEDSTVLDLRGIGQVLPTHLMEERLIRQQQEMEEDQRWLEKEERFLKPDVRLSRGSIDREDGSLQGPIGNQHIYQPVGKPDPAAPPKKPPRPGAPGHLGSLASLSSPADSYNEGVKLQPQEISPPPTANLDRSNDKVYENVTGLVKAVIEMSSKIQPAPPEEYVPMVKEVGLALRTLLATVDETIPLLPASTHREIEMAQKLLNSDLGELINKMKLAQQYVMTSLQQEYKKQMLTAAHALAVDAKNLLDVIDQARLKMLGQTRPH
# [12] = test system: Fibrinogen (Alexa647-labelled); test: fibrinogen binders on compound microarrays, profiling panel, artefact control for SMM control-protein annotation, biochemical, small-molecule microarray, 635/667 nm fluorescence (AID 1131); settings: fibrinogen-A647 binding fluorescence, higher = more signal;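 also: z-score merges 667 nm fluorescence with per-spot signal-to-noise over triplicate slides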
# [13] = target: Follistatin (Homo sapiens) (UniProt P19883); test: follistatin binders on small-molecule microarrays, primary screen, biochemical, small-molecule microarray, 635/667 nm fluorescence (AID 1132); settings: FST binding, 635 nm fluorescence, higher = more signal
# Follistatin (Homo sapiens), sequence (P19883 whole entry, looked up): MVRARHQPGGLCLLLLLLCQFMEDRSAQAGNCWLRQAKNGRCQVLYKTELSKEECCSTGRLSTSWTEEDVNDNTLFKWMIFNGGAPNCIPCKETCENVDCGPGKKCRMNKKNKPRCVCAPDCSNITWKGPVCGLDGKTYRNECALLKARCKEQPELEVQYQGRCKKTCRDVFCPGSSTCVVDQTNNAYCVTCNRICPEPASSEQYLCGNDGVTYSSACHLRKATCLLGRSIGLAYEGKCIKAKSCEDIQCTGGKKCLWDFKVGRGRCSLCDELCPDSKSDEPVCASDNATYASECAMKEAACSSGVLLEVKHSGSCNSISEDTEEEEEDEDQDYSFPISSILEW
# [14] = target: Fibroblast growth factor 2 (Homo sapiens) (UniProt P09038); test: FGF2 binders on small-molecule microarrays, primary screen, biochemical, small-molecule microarray, 635/667 nm fluorescence (AID 1133); settings: small-molecule microarray binding, FGF2, fluorescence 635/667; higher = more signal
# Fibroblast growth factor 2 (Homo sapiens), sequence (P09038 whole entry, looked up): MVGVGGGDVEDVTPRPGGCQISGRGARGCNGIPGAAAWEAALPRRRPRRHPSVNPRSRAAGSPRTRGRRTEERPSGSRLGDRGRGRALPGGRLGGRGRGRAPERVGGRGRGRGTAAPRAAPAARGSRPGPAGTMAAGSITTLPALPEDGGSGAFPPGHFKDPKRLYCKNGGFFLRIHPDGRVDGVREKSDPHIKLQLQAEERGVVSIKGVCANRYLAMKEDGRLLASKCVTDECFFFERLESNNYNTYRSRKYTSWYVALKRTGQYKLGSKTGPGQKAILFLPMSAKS
# [15] = mitochondrial membrane potential change in A549 cells, profiling panel, cell-based, JC-1 fluorescence, basal, 24 h, 100 nL (AID 1138); settings: higher = more signal;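 also: A549 lung adenocarcinoma cells under basal conditions with no added stimulus; test concentration not given here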
# Lefty1 = Lefty1 binders on small-molecule microarrays, primary screen, biochemical, small-molecule microarray, 635/667 nm fluorescence (AID 1139); settings: small-molecule microarray binding, fluorescence 635/667; higher = more signal
# [16] = test system: wheat germ agglutinin (Triticum aestivum), Alexa647-labelled; test: wheat germ agglutinin binders on compound microarrays, profiling panel, artefact control for SMM control-protein annotation, biochemical, small-molecule microarray, 635/667 nm fluorescence (AID 1140); settings: WGA-A647 binding, 635 nm fluorescence, higher = more signal;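 also: score merges 667 nm feature emission with signal to noise over triplicate slides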
# [17] = target: Luciferin 4-monooxygenase (Photinus pyralis) (UniProt P08659); test: firefly luciferase enzyme inhibitors, primary screen, biochemical, luminescence, purified enzyme, 2006 set (AID 1141); settings: SteadyGlo luminescence, 30 min, higher = more signal, called active from +8 up or from −8 down;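 also: cell-free assay with purified firefly luciferase at 100 ng per well in PBS; test concentration not given here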
# Luciferin 4-monooxygenase (Photinus pyralis), sequence (P08659 whole entry, looked up): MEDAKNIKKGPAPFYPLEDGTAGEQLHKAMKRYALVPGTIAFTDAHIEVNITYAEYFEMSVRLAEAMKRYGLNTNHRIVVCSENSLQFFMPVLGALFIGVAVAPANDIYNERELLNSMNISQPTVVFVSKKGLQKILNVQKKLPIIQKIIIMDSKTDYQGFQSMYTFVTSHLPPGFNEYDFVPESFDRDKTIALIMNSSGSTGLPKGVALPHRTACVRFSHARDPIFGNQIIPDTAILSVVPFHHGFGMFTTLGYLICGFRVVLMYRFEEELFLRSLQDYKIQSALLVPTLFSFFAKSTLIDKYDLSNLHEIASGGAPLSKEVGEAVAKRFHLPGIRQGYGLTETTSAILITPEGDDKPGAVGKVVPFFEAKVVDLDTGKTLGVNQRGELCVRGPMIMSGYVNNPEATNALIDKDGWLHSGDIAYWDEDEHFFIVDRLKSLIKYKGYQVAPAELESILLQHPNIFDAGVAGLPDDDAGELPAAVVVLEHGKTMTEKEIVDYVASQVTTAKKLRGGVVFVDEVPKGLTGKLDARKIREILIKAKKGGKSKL
# Albumin (Bos taurus), sequence (P02769 whole entry, looked up): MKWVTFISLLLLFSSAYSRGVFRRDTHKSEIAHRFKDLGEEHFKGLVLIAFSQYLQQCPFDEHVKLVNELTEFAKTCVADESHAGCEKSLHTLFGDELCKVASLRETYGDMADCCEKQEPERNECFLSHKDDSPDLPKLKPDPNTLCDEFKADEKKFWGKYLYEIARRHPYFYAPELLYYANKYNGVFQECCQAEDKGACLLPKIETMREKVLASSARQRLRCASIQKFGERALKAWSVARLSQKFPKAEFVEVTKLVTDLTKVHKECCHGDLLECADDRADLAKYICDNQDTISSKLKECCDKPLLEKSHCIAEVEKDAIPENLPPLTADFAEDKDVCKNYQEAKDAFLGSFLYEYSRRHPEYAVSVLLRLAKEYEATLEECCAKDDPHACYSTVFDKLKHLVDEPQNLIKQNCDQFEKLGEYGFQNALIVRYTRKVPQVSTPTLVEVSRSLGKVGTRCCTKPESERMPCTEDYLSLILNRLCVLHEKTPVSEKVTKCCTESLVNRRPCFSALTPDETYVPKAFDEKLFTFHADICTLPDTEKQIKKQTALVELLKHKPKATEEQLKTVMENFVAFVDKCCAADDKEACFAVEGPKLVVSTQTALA
smiles,measurement,setting,value
O=C1C[C@@H](O)[C@@H](O)[C@@H]2[C@@H]3C(=O)N(C[C@@H]4CCCO4)C(=O)[C@@H]3CC[C@H]12,composite z-score,Albumin (Bos taurus),0.225
same,composite Z-score,[1],-0.472 (inactive)
same,composite z-score,[2],0.0197
same,composite z-score,[3],-0.203
same,composite z-score,[4],0.0413
same,composite z-score,[5],0.157
same,composite z-score,[6],-0.117
same,composite z-score,Sam68 (KHDRBS1),0.354
same,composite z-score,[7],0.72
same,composite z-score,[8],0.186
same,composite z-score,[9],0.284
same,composite z-score,[10],0.569
same,composite z-score,[11],-0.266
same,composite z-score,[12],0.684
same,composite z-score,[13],0.236
same,composite z-score,[14],0.538
same,z-score,[15],0.991
same,composite z-score,Lefty1,0.548
same,composite z-score,[16],0.085
same,z-score,[17],-0.635 (inactive)
O=C(NN=C1C[C@@H](O)[C@@H](O)[C@@H]2[C@@H]3C(=O)N(C4CCCCC4)C(=O)[C@@H]3CC[C@@H]12)OCc1ccccc1,composite z-score,Albumin (Bos taurus),0.566
same,composite Z-score,[1],-0.243 (inactive)
same,composite z-score,[2],-0.0873
same,composite z-score,[3],-0.258
same,composite z-score,[4],-0.129
same,composite z-score,[5],-0.107
same,composite z-score,[6],1.74
same,composite z-score,Sam68 (KHDRBS1),-0.881
same,composite z-score,[7],0.425
same,composite z-score,[8],0.457
same,composite z-score,[9],0.0161
same,composite z-score,[10],0.139
same,composite z-score,[11],0.0639
same,composite z-score,[12],0.294
same,composite z-score,[13],0.0434
same,composite z-score,[14],0.243
same,z-score,[15],0.163
same,composite z-score,Lefty1,-0.0104
same,composite z-score,[16],-0.132
same,z-score,[17],-0.427 (inactive)
CCOC(=O)[C@H](CC(C)C)NC(=O)CCC1CC(OC(=O)NCCc2ccc(F)cc2)CC2(CCCC(COC(=O)NCC(c3ccccc3)c3ccccc3)O2)O1 (stereo not given in full),composite z-score,Albumin (Bos taurus),0.436
same,composite Z-score,[1],0.428 (inactive)
same,composite z-score,[2],0.0372
same,composite z-score,[3],-0.108
same,composite z-score,[4],0.349
same,composite z-score,[5],-0.0758
same,composite z-score,[6],0.0521
same,composite z-score,Sam68 (KHDRBS1),1.11
same,composite z-score,[7],0.609
same,composite z-score,[8],1.1
same,composite z-score,[9],0.59
same,composite z-score,[10],0.749
same,composite z-score,[11],0.097
same,composite z-score,[12],0.874
same,composite z-score,[13],0.678
same,composite z-score,[14],0.533
same,z-score,[15],-0.642
same,composite z-score,Lefty1,0.875
same,composite z-score,[16],0.737
same,z-score,[17],0.897 (inactive)
COc1cccc([C@H]2Oc3ccc(OC)cc3C(=NOC[C@@H](C)[C@H](OCc3ccccc3)C(C)C)[C@@H]2O)c1,composite z-score,Albumin (Bos taurus),0.422
same,composite Z-score,[1],0.237 (inactive)
same,composite z-score,[2],-0.162
same,composite z-score,[3],-0.0512
same,composite z-score,[4],0.689
same,composite z-score,[5],0.923
same,composite z-score,[6],1.37
same,composite z-score,Sam68 (KHDRBS1),0.413
same,composite z-score,[7],-0.269
same,composite z-score,[8],0.0788
same,composite z-score,[9],1.78
same,composite z-score,[10],0.321
same,composite z-score,[11],0.0885
same,composite z-score,[12],0.069
same,composite z-score,[13],0.232
same,composite z-score,[14],0.0521
same,z-score,[15],-0.789
same,composite z-score,Lefty1,0.709
same,composite z-score,[16],0.872
same,z-score,[17],-0.0981 (inactive)
CCCCC#C[C@@H]1C=C[C@H](Oc2cc(OC)c(OC)c(OC)c2)[C@@H](COC(=O)OCC)O1,composite z-score,Albumin (Bos taurus),0.227
same,composite Z-score,[1],0.0299 (inactive)
same,composite z-score,[2],-0.128
same,composite z-score,[3],-0.0907
same,composite z-score,[4],-0.165
same,composite z-score,[5],-0.642
same,composite z-score,[6],0.211
same,composite z-score,Sam68 (KHDRBS1),-0.25
same,composite z-score,[7],0.251
same,composite z-score,[8],-0.0793
same,composite z-score,[9],0.054
same,composite z-score,[10],-0.637
same,composite z-score,[11],-0.253
same,composite z-score,[12],0.388
same,composite z-score,[13],0.135
same,composite z-score,[14],0.265
same,z-score,[15],2.36
same,composite z-score,Lefty1,0.386
same,composite z-score,[16],-0.0925
same,z-score,[17],-1.12 (inactive)
COc1ccc(O[C@H]2C=C[C@@H](c3ccccc3)O[C@@H]2CON=C(C)CCN2CCc3nc(-c4ccccc4)c(-c4ccccc4)cc3C2)cc1,composite z-score,Albumin (Bos taurus),0.628
same,composite Z-score,[1],-0.508 (inactive)
same,composite z-score,[2],-0.085
same,composite z-score,[3],-0.18
same,composite z-score,[4],-0.117
same,composite z-score,[5],-0.0458
same,composite z-score,[6],-0.251
same,composite z-score,Sam68 (KHDRBS1),-0.83
same,composite z-score,[7],-0.163
same,composite z-score,[8],0.799
same,composite z-score,[9],1.38
same,composite z-score,[10],-0.536
same,composite z-score,[11],0.119
same,composite z-score,[12],0.948
same,composite z-score,[13],0.477
same,composite z-score,[14],0.0194
same,z-score,[15],1.87
same,composite z-score,Lefty1,0.269
same,composite z-score,[16],0.0216
same,z-score,[17],0.84 (inactive)
COc1ccc(C#C[C@@H]2C=C[C@H](OC(C)=O)[C@@H](COC(C)=O)O2)cc1,composite z-score,Albumin (Bos taurus),0.18
same,composite Z-score,[1],-0.153 (inactive)
same,composite z-score,[2],-0.0077
same,composite z-score,[3],-0.153
same,composite z-score,[4],0.61
same,composite z-score,[5],0.759
same,composite z-score,[6],-0.019
same,composite z-score,Sam68 (KHDRBS1),0.112
same,composite z-score,[7],0.867
same,composite z-score,[8],0.536
same,composite z-score,[9],1.01
same,composite z-score,[10],0.282
same,composite z-score,[11],0.0919
same,composite z-score,[12],0.0177
same,composite z-score,[13],0.567
same,composite z-score,[14],0.183
same,z-score,[15],0.0859
same,composite z-score,Lefty1,0.649
same,composite z-score,[16],0.217
same,z-score,[17],-1.06 (inactive)
CO[C@H]1COC(=O)[C@@H](Cc2ccccc2)NC(=O)[C@@H](C)COC(=O)CCC[C@@H]1C,composite z-score,Albumin (Bos taurus),0.516
same,composite Z-score,[1],-0.112 (inactive)
same,composite z-score,[2],0.0257
same,composite z-score,[3],-0.132
same,composite z-score,[4],-0.248
same,composite z-score,[5],0.0267
same,composite z-score,[6],-0.0452
same,composite z-score,Sam68 (KHDRBS1),0.179
same,composite z-score,[7],0.295
same,composite z-score,[8],-0.171
same,composite z-score,[9],4.12
same,composite z-score,[10],-0.666
same,composite z-score,[11],0.0469
same,composite z-score,[12],-0.179
same,composite z-score,[13],0.2
same,composite z-score,[14],0.241
same,z-score,[15],-0.946
same,composite z-score,Lefty1,0.534
same,composite z-score,[16],-0.29
same,z-score,[17],0.643 (inactive)
CCCNC(=O)OC[C@H]1O[C@H](CCON=C(C)CCN2CCCc3nc(C)c(C)cc32)C=C[C@@H]1Oc1ccc(OC)cc1,composite z-score,Albumin (Bos taurus),0.727
same,composite Z-score,[1],0.475 (inactive)
same,composite z-score,[2],0.0894
same,composite z-score,[3],-0.0846
same,composite z-score,[4],0.147
same,composite z-score,[5],1.21
same,composite z-score,[6],0.0156
same,composite z-score,Sam68 (KHDRBS1),1.29
same,composite z-score,[7],0.0783
same,composite z-score,[8],0.925
same,composite z-score,[9],1.4
same,composite z-score,[10],1.09
same,composite z-score,[11],0.664
same,composite z-score,[12],0.808
same,composite z-score,[13],0.585
same,composite z-score,[14],0.499
same,z-score,[15],1.85
same,composite z-score,Lefty1,0.252
same,composite z-score,[16],0.625
same,z-score,[17],0.326 (inactive)
CC(C)=CCCC(C)=CCON=C1C[C@@H](O)[C@@H](O)[C@@H]2[C@@H]3C(=O)N(c4ccc(F)cc4F)C(=O)[C@@H]3CC[C@H]12,composite z-score,Albumin (Bos taurus),0.477
same,composite Z-score,[1],-0.356 (inactive)
same,composite z-score,[2],0.164
same,composite z-score,[3],-0.0662
same,composite z-score,[4],0.514
same,composite z-score,[5],1.31
same,composite z-score,[6],0.402
same,composite z-score,Sam68 (KHDRBS1),1.24
same,composite z-score,[7],0.812
same,composite z-score,[8],0.629
same,composite z-score,[9],1.33
same,composite z-score,[10],1.21
same,composite z-score,[11],0.631
same,composite z-score,[12],0.333
same,composite z-score,[13],0.705
same,composite z-score,[14],0.256
same,z-score,[15],-0.63
same,composite z-score,Lefty1,0.515
same,composite z-score,[16],0.335
same,z-score,[17],0.443 (inactive)

# From PubChem BioAssay
